Results from PubChem BioAssay (EPA / NIEHS).
Active and inactive are the calls of the source. How the source made its calls: active means hit-call score of the fitted dose curve at least 0.9, where 1 is the maximum; inactive means score below 0.9.

tested on: not listed separately; experiment: ATG_DR4_LXR_CIS: Attagene CIS-FACTORIAL HepG2 Assay for human Liver X Receptor (LXR), DR4 submotif (AID 2282929); settings: HepG2 Attagene DR4 cis-reporter, mRNA transcription; actives raise or lower the signal
In short: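 After transient transfection with multiplexed cis-promoter reporter units, HepG2 cells received test chemicals for 24 h. Reporter mRNA induction, detected by fluorescence after RT-PCR and capillary electrophoresis, was scored relative to DMSO.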

| Structure (SMILES) | outcome | AC50 |
| --- | --- | --- |
| O=C(O)C[C@H](O)C[C@H](O)/C=C/c1c(C2CC2)nc2ccccc2c1-c1ccc(F)cc1 | inactive |  |
| CCn1c2ccccc2c2cc(N)ccc21 | inactive |  |
| COc1cccc(OC)c1 | inactive |  |
| CCC(=O)OCc1ccccc1 | inactive |  |
| O=[N+]([O-])c1ccc(C=Cc2ccc([N+](=O)[O-])cc2S(=O)(=O)O)c(S(=O)(=O)O)c1 | inactive |  |
| CC(C)C1CCC(O)CC1 (stereo not given) | inactive |  |
| CC(=O)O[C@H](CC(=O)[O-])C[N+](C)(C)C | inactive |  |
| C=C(C)C(=O)OCCOC(=O)CC(C)=O | inactive |  |
| O=C=NC1CCC(CC2CCC(N=C=O)CC2)CC1 (stereo not given) |  | 179 µM (active) |
| O=c1cc(-c2ccccc2)oc2cc(O)cc(O)c12 |  | 7.76 µM (active) |
| O=c1[nH]nnc2ccccc12 | inactive |  |
| OCCOc1cccc(OCCO)c1 | inactive |  |

biological target: Aryl hydrocarbon receptor (Homo sapiens) (UniProt P35869); experiment: ATG_Ahr_CIS: Attagene CIS-FACTORIAL HepG2 Assay for human Aryl Hydrocarbon Receptor (Ahr) (AID 2282930); settings: HepG2 AhR cis-factorial reporter transcription; actives raise or lower the signal
Sequence (P35869 whole entry, looked up): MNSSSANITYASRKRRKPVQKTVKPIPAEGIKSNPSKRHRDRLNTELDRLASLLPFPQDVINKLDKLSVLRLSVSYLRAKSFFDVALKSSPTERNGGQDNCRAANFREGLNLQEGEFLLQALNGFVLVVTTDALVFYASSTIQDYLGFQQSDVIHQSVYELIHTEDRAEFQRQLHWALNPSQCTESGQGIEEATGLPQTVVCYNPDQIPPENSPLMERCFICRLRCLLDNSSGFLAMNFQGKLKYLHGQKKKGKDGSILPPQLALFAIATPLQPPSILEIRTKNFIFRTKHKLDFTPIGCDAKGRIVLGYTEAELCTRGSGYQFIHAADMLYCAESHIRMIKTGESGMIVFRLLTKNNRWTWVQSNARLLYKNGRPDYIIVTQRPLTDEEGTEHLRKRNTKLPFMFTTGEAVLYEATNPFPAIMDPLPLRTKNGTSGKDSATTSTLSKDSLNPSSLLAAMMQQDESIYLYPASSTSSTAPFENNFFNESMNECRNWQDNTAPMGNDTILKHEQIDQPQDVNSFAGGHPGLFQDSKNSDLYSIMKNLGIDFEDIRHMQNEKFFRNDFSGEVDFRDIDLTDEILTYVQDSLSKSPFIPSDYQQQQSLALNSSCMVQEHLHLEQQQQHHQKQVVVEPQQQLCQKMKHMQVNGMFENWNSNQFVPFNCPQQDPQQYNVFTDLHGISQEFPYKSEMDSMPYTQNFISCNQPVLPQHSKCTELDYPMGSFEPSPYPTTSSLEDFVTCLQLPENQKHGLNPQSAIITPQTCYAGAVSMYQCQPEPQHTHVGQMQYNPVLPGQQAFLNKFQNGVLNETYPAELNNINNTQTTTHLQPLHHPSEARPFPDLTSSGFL
In short: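 Read-out: reporter mRNA quantified by RT-PCR with fluorescent primer extension and capillary electrophoresis. Human HepG2 liver cells carried transfected cis-promoter reporter units and were exposed to chemical for 24 h; gain or loss fitted relative to DMSO.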

| Structure (SMILES) | outcome |
| --- | --- |
| CC(=O)O[C@]1(C(C)=O)CC[C@H]2[C@@H]3C[C@H](C)C4=CC(=O)CC[C@]4(C)[C@H]3CC[C@@]21C | inactive |
| CC(C)C1CCC(O)CC1 (stereo not given) | inactive |
| O=c1[nH]nnc2ccccc12 | inactive |

tested on: not listed separately; experiment: ATG_AP_1_CIS: Attagene CIS-FACTORIAL HepG2 Assay for human Activator Protein 1 (AP-1) (AID 2282931); settings: HepG2 Attagene cis-factorial AP-1 reporter mRNA; actives raise or lower the signal
In short: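 After 24 h incubation with test chemical, RNA from transfected HepG2 cells was reverse-transcribed, amplified, fluorescently labelled and digested before capillary electrophoresis. Reporters were driven by cis-regulatory promoters; activity fitted bidirectionally versus DMSO.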

| Structure (SMILES) | outcome | AC50 |
| --- | --- | --- |
| CO[Si](C)(OC)c1ccccc1 | inactive |  |
| COc1ccc(OC)c(OC)c1 | inactive |  |
| CN(C)CCOCCN(C)C | inactive |  |
| CCC/C=C/C=O | inactive |  |
| CCc1ccc(C=O)cc1 | inactive |  |
| O=C(O)c1cn(-c2ccc(F)cc2)c2cc(N3CCNCC3)c(F)cc2c1=O | inactive |  |
| c1ccc2c(c1)c1cccc3ccc4cccc2c4c31 | inactive |  |
| Cc1cccc(C)c1[N+](=O)[O-] | inactive |  |
| COc1nc(C)nc(N)n1 | inactive |  |
| CCCCCCCCCCCCOCCO |  | 50.2 µM (active) |
| Clc1sc(Cl)c(Cl)c1Cl | inactive |  |
| NC(N)=NC(=O)c1nc(Cl)c(N)nc1N | inactive |  |
| O=c1[nH]c(=O)n([C@H]2CCCO2)cc1F | inactive |  |
| CCC(O)CO (stereo not given) | inactive |  |
| CO[Si](CCCn1c(=O)n(CCC[Si](OC)(OC)OC)c(=O)n(CCC[Si](OC)(OC)OC)c1=O)(OC)OC | inactive |  |
| Nc1cc(N)cc(C(=O)O)c1 | inactive |  |
| CCCC(=O)OCCC(C)CCC=C(C)C (stereo not given) | inactive |  |
| O=C(O)c1cccc(C(F)(F)F)c1 | inactive |  |
| CC[Si](OC(C)=O)(OC(C)=O)OC(C)=O | inactive |  |
| CCCCCCCCC=O | inactive |  |
| CCCCOCCOCCSC#N | inactive |  |
| CCCCCCCCCCCCSC | inactive |  |
| O=C(O)C[C@H](O)C[C@H](O)/C=C/c1c(C2CC2)nc2ccccc2c1-c1ccc(F)cc1 | inactive |  |
| CCn1c2ccccc2c2cc(N)ccc21 | inactive |  |
| COc1cccc(OC)c1 | inactive |  |
| O=[N+]([O-])c1ccc(C=Cc2ccc([N+](=O)[O-])cc2S(=O)(=O)O)c(S(=O)(=O)O)c1 | inactive |  |
| CC(=O)O[C@H](CC(=O)[O-])C[N+](C)(C)C | inactive |  |
| C=C(C)C(=O)OCCOC(=O)CC(C)=O | inactive |  |
| O=C=NC1CCC(CC2CCC(N=C=O)CC2)CC1 (stereo not given) | inactive |  |
| OCCOc1cccc(OCCO)c1 | inactive |  |

tested on: not listed separately; experiment: ATG_AP_2_CIS: Attagene CIS-FACTORIAL HepG2 Assay for human Activator Protein 2 (AP-2) (AID 2282932); settings: HepG2 AP-2 cis-reporter, Attagene transcription factor profiling; actives raise or lower the signal
In short: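 Multiplexed mRNA reporter assay in HepG2: cis-regulated units report endogenous factor activity after 24 h treatment. Fluorescence from capillary electrophoresis of RT-PCR products gives the signal, with DMSO as baseline.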

| Structure (SMILES) | outcome |
| --- | --- |
| CO[Si](C)(OC)c1ccccc1 | inactive |
| COc1ccc(OC)c(OC)c1 | inactive |
| CN(C)CCOCCN(C)C | inactive |
| CCC/C=C/C=O | inactive |
| CCc1ccc(C=O)cc1 | inactive |
| O=C(O)c1cn(-c2ccc(F)cc2)c2cc(N3CCNCC3)c(F)cc2c1=O | inactive |
| c1ccc2c(c1)c1cccc3ccc4cccc2c4c31 | inactive |
| Cc1ccc(C=O)cc1 | inactive |
| Cc1cccc(C)c1[N+](=O)[O-] | inactive |
| COc1nc(C)nc(N)n1 | inactive |
